# D1 mod = allosterically modulates the human D1 dopamine receptor | HEK293 D1, CRE-luciferase, dopamine EC30 potentiation; actives deviate in either direction | B-score at 10 µM | hit rate 5.9% among 58,000;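 active = luminescence count or its row- and column-corrected plate score outside the 99.7% band of the plate's sample wells, on either side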
# Target sequence (P21728 whole entry, looked up): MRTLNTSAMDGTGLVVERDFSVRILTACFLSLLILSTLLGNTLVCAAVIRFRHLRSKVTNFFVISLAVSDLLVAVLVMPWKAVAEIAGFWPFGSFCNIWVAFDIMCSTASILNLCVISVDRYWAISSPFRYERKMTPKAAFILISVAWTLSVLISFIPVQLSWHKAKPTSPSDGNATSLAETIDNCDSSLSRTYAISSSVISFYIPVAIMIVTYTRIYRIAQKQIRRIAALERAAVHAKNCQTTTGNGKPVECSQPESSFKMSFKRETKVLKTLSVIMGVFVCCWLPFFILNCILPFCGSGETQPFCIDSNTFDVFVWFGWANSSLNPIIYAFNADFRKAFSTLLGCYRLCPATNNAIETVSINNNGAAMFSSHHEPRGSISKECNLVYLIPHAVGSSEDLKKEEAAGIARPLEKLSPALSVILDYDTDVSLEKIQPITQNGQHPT
# mHtt clearance = compounds clearing mutant huntingtin protein; HeLa Exon1htt(103Q)mCFP, aggregate imaging; zero = plate's median compound well; inhibition, % at 1.5 µM; hit rate 0.42% among 47,000; AID 853;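 active = inhibition of aggregate fluorescence above about 70%, also judged a hit by eye on the cell image, limit read from the data, passing the limit was not always enough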;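 also: cells exposed to compound for three days before fixation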
# M1 antag = blocks the rat M1 muscarinic receptor response to acetylcholine; P08482; CHO-M1 cells, Fluo-4 calcium, ACh EC80 antagonist mode; hits give low values; B-score at 10 µM; hit rate 3.4% among 64,000;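 active = calcium fluorescence response, raw or row-and-column corrected B-score, differing from the plate sample mean either way at a set confidence level, mostly lower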
# M1 ag = activates the M1 muscarinic receptor. CHO-M1 cells, Fluo-4 calcium fluorescence, agonist mode; hits give high values. B-score at 10 µM. hit rate 3% among 64,000;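 active = fluorescence rise, raw or as B-score row- and column-corrected plate score, outside the 99.7% band of its plate's samples, either direction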
# M1 antag confirm = confirmation of rat M1 muscarinic receptor antagonists; shares compounds with M1 antag; CHO-M1 cells, Fluo-4 calcium, ACh EC80 antagonism; hits give low values; calcium response (max-min fluorescence) at 10 µM; hit rate 43% among 1,700;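 active = calcium response below the same-plate mean of wells given acetylcholine alone at its 80%-effect dose, minus 3 SD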;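 also: raw fluorescence intensity difference in arbitrary instrument units and not normalized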
# mGluR4 antag = mGluR4 (human) activity, M1 antagonist secondary assay | shares compounds with M1 antag | CHO-mGluR4 calcium flux, Fluo-4 fluorescence, glutamate EC80; hits give low values | fluorescence response (max-min) at 10 µM | hit rate 0.9% among 1,700;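 active = fluorescence response below the plate's average for near-maximal glutamate wells, less 3 SD of those wells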;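 also: raw unnormalized fluorescence span taken in the window right after glutamate addition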
# * hit, by the source's call; ? = inconclusive; · = no result given. Shown are actives, neighbours in structure and some others; about 9.1% of the full set was active somewhere.
SMILES,D1 mod,mHtt clearance,M1 antag,M1 ag,M1 antag confirm,mGluR4 antag
CCOC(=O)c1ccc(CNC(=O)c2cc(C(C)(C)C)oc2C)o1,1.2,-39,-1.2,0.15,·,·
Cc1nc2sccn2c(=O)c1CCN1CCC(=C(c2ccccc2)c2ccc(F)cc2)CC1,-3.4,·,-10*,0.65,138*,209
CCCCC(c1nnnn1Cc1ccco1)N1CCN(c2nc3ccccc3s2)CC1 (configuration not stated),-2.2,·,-3.3*,-0.61,587,227
O=S(=O)(Nc1nc2ccccc2[nH]1)c1ccccc1,0.061,-60,-5.1*,0.01,394*,246
COC(=O)c1ccc(CSc2nnnn2C)o1,0.77,·,-3.1*,-0.45,399*,257
CCOC(=O)N1CCC(N2C(=O)c3ccccc3C2Nc2cc(C(=O)OC)cc(C(=O)OC)c2)CC1 (configuration not stated),2.3,·,-2.8*,-0.12,695,198
CCCCS(=O)(=O)NC1=NCN(C2CCN(Cc3ccccc3)CC2)CN1,-0.38,9,-0.19,0.49,·,·
CCCN1C2CCCC1CC(NC(=O)c1ccccc1OCC)C2 (configuration not stated),-1.1,43,-3.8*,1,461*,237
CCC(C)N(C)Cc1cccc(C2(O)CCN(S(=O)(=O)c3ccc(F)cc3)CC2)c1 (configuration not stated),·,-4,-2.1*,1.2,468*,229
Cc1ccc(C(=O)Nc2ccc3cn[nH]c3c2)cc1S(=O)(=O)N1CCCCC1,·,16,·,·,·,·
CC(C)Cn1cc(C(=O)NCC2CCCO2)c2c3ccccc3n(C)c2c1=O (configuration not stated),0.42,·,-5.9*,1.6,577,212
CCOC(=O)c1ccc2nc(NC(=O)c3cccs3)sc2c1,-0.85,44,-0.18,-0.47,·,·
COC(=O)N1CC(c2ccccc2)CC1=O (configuration not stated),0.077,17,-2.3*,-0.031,694,253
COCc1cc(C)nc(SCC(=O)Nc2cccc3cccnc23)c1C#N,0.66,1,-3.9*,0.42,643,215
Cc1nc2cc(CO)ccc2n1C,-0.58,·,-5.1*,-0.085,670,262
CCOC(=O)COc1cc2c3c(c(=O)oc2cc1C)CCCC3,1.1,12,-17*,1.5,119*,271
c1ccc(-c2nnc(Cn3c4ccccc4c4nc5ccccc5nc43)o2)cc1,0.5,-10,0,0,·,·
Cc1ccc(Cl)cc1N(CC(=O)N1CCCCCC1)S(C)(=O)=O,0.52,62,-2.9*,0.14,616,241
CCn1cc(C(=O)O)c(=O)c2ccc(C)nc21,0.0081,·,0.38,2.4,·,·
CCc1[nH]nc2c1C(c1ccsc1)C(C#N)=C(N)O2 (configuration not stated),·,-203,·,·,·,·
CN1CCC(N(C)CC(=O)Nc2cccc(Oc3ccccc3)c2)CC1,-0.53,·,-2.8*,0.28,454*,236
Cc1c(CN2CCN(c3cccc(C(F)(F)F)c3)CC2)c(=O)n(-c2ccccc2)n1C,-2.7,-10,-4.4*,-2.1,458*,228
Cc1ccccc1S(=O)(=O)Cc1ccc(C(=O)N2CC(C)CC(C)C2)o1 (configuration not stated),-0.018,?,0.0081,-0.89,·,·
Cc1cc(C(=O)CSc2nncs2)c(C)n1-c1c(C)n(C)n(-c2ccccc2)c1=O,0.0048,-47,-9.1*,-2.4,215*,195
CCOc1cccc2cc(C(=O)NCc3cccnc3)c(=O)oc12,0.84,-21,-0.16,-1,·,·
SMILES,D1 mod,mHtt clearance,M1 antag,M1 ag,M1 antag confirm,mGluR4 antag
C=CCn1c(COc2ccc(Cl)cc2)nnc1SCC(=O)N1CC(=O)Nc2ccccc21,-0.9,-43,-0.93*,0.2,537,237
Cn1c(SC2C(=O)CC(C)(C)CC2=O)nnc1-c1ccco1,-1.5,·,-12*,0.03,675,199
Cc1ccc(NC(=O)c2c(-c3c(F)cccc3Cl)noc2C)cc1F,-0.17,·,-14*,0.26,638,251
O=C(NC1CCCCC1)C1CCN(C(=O)NCc2ccccc2)CC1,0.1,·,-1.4*,-0.21,671,215
COc1ccc(-c2nnc(SCC(=O)N3CCCCC3)o2)cc1OC,4.9,·,0.53,0.54,·,·
CSc1nc(N(CCO)CCO)c2sc3nc(-c4ccco4)c4c(c3c2n1)CCC4,2.1,·,-3.9*,-0.89,524,273
CCOC(=O)c1cnc2nc[nH]n2c1=O,-0.42,·,0.84,-1.3,·,·
O=C(CSc1ncccc1-c1nc2ccccc2[nH]1)NCc1ccco1,-2,·,0.32,-0.81,·,·
S=C(NN=C1C2CC3CC(C2)CC1C3)Nc1ccccc1,·,-4,·,·,·,·
COC(=O)/C(=C(/F)SCC(C)=O)C(F)(F)F,·,-8,·,·,·,·
COC(=O)c1ccc(CSc2ccc3nnc(-c4cccc(F)c4)n3n2)o1,2.4,·,-9.2*,-0.26,216*,205
Cn1c(=O)n(CCOc2ccccc2Cl)c2ccccc21,0.19,·,-3.5*,1.1,392*,214
O=C(CCS(=O)(=O)c1cccc2nsnc12)N1CCN(Cc2ccc3c(c2)OCO3)CC1,1,·,-2.5*,-0.51,473,221
O=C(NCCCn1ccnc1)Nc1cccc(Cl)c1,-0.31,12,-1.2,-1.4,·,·
COCCn1c(Sc2nc(C)cs2)nc2c1c(=O)[nH]c(=O)n2C,·,·,-4.1*,-0.72,658,223
CCc1cccc(OCC(=O)Nc2ccc(S(=O)(=O)Nc3onc(C)c3C)cc2)c1,0.25,·,0.57,0.39,·,·
CC(=O)Oc1cccc(/C=c2\sc3nc(-c4ccco4)nn3c2=O)c1,-2.1,·,0.076,-0.3,·,·
CSC1=Nc2sc3c(c2C2=NCCN12)CC(C)(C)OC3,·,·,-4.6*,0.48,420,178
Cc1cc2oc(C(=O)N(Cc3ccccc3)C3CCS(=O)(=O)C3)cc(=O)c2cc1Cl (configuration not stated),·,-17,·,·,·,·
CCOC(=O)Nc1cccc(NC(=O)c2cc(OC)cc(OC)c2)c1,-0.023,19,-0.028,0.7,·,·
C=CCNC(=O)c1ccc2c(c1)nnn2C,·,-24,-0.24,-0.97,·,·
O=C1CCCN1CCC1CCN(C2CC(=O)N(c3ccc(Cl)cc3)C2=O)CC1 (configuration not stated),-0.16,-87,0.32,0,·,·
Cc1noc(C)c1COC(=O)c1ccc(S(=O)(=O)NCc2ccco2)cc1,-0.4,·,-2.6*,-0.15,371*,194
CCOc1ccc(C(=O)NCc2ccco2)cc1,·,·,0.017,0.15,·,·
COC(=O)Nc1sc2c(c1C(=O)NC1CC1)CCCCCC2,·,10,·,·,·,·
O=C(COc1ccccc1)Nc1cccc(-c2nc3cc4ccccc4cc3[nH]2)c1,·,-11,·,·,·,·
Cc1cc(C)n(-c2ccc(Cl)c(C(=O)Nc3ccc(-c4nnc5n4CCCCC5)cc3)n2)n1,0.8,·,-0.21,-0.86,·,·

# Compound activity: PubChem, several laboratories
